# Target: C7orf11
# Test: pooled miR-30 sensor sort-seq; sequence = guide strand
# Conditions: shRNA
# Further: reference of the scale not given here.
row,Sequence,sensor-assay potency score (higher = more potent)
1,TCCAACTCATTAGACATTCTTT,-1.12
2,TAAATGTTGCAAGTTATCCTAC,0.0898
3,TTGGCTTATATCCACTACAGAT,-1.16
4,ATATCCACTACAGATACTGGTT,-0.708
5,TTTTTCTCTAACACGCCCTGAT,0.0567
6,TTATATCCACTACAGATACTGG,-1.05
7,TTTTTTCTCTAACACGCCCTGA,-0.403
8,TCTAATATCAACAATACCTGAT,0.0324
9,TTGAGTATTGCTGTATTGTTGG,-0.097
10,TTCTTTTTTCTCTAACACGCCC,-0.504
11,TAATTATCCAATCAAAGTCATC,-1.65
12,TTTGAGTATTGCTGTATTGTTG,-0.804

# Target: C7orf47
# Test: as above
# Conditions: shRNA
row,Sequence,sensor-assay potency score (higher = more potent)
1,TTTCTGGGTCACACAAGATGGT,-1.07
2,TAGTTTAACACAAAAATACGAA,-0.764
3,TCACACAAGATGGTCATGTCTG,-0.315
4,AAGATGGTCATGTCTGGCCCAG,-1.42
5,TCATAAAATAGCGTTTCTGGGT,-0.72
6,TGGAGATTCATAAAATAGCGTT,-0.725
7,ATTCATAAAATAGCGTTTCTGG,-0.587
8,TAAAATAGCGTTTCTGGGTCAC,0.138
9,TAACACAAAAATACGAACTAGC,0.2
10,TTCTGGGTCACACAAGATGGTC,-1.8
11,TGGGTCACACAAGATGGTCATG,-1.71
12,TAGCGTTTCTGGGTCACACAAG,-0.834

# From the OligoGym collection
